{"source": "PubChem BioAssay (NCATS)", "note": "Results filed as inconclusive are left out. Active and inactive are the calls of the source. Calls come from the whole dose curve; as a rule, active = well fitted inhibition curve with a large enough effect; inconclusive = small, poorly fitted or top-dose-only effect; inactive = flat fitted curve, though single readings scatter. Potency is the fitted concentration of half-maximal effect."}
{"assay": "qHTS profiling for inhibitors of Plasmodium falciparum proliferation (AID 504749); note: nearly all actives have a fitted effect of over 60% in size", "conditions": "P. falciparum in erythrocytes, SYBR Green DNA, 72 h; parasite line A", "how_it_was_run": "(§1)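 SYBR Green fluorescence (ex 485 nm, em 535 nm) reports parasite DNA after 72 h compound exposure of infected red cells at 0.3% parasitemia, 2.5% hematocrit; signal normalized to 0.29 uM artemisinin and vehicle wells.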"}
{"smiles": "COC(=O)[C@H]1[C@H]2C[C@@H]3c4[nH]c5ccccc5c4CCN3C[C@H]2C[C@@H](OC(=O)c2cc(OC)c(OC)c(OC)c2)[C@@H]1OC", "Potency": "355 nM (active)"}
{"smiles": "Clc1cc(Cl)c(OCC#CI)cc1Cl", "Potency": "11200 nM (active)"}
{"smiles": "CCN(CC)Cc1cc(Nc2ccnc3cc(Cl)ccc23)ccc1O", "Potency": "35.5 nM (active)"}
{"smiles": "CCCCCCCCCCCC[n+]1ccc2ccccc2c1", "Potency": "794 nM (active)"}
{"smiles": "CO[C@H](C(=O)[C@@H](O)[C@@H](C)O)C1Cc2cc3cc(O[C@H]4C[C@@H](O[C@H]5C[C@@H](O)[C@H](O)[C@@H](C)O5)[C@@H](O)[C@@H](C)O4)c(C)c(O)c3c(O)c2C(=O)[C@H]1O[C@H]1C[C@@H](O[C@H]2C[C@@H](O[C@H]3C[C@](C)(O)[C@H](O)[C@@H](C)O3)[C@H](O)[C@@H](C)O2)[C@H](O)[C@@H](C)O1", "note": "(some centres undefined)", "Potency": "112 nM (active)"}
{"smiles": "COC(=O)C1=C(C#N)NC(C)=C(C(=O)OC(C)C)C1c1cccc([N+](=O)[O-])c1", "note": "(centres undefined)", "Potency": "8910 nM (active)"}
{"smiles": "CCCCCCCCCCCCCC[n+]1ccc(C)cc1", "Potency": "2510 nM (active)"}
{"assay": "qHTS profiling for inhibitors of Plasmodium falciparum proliferation (AID 504749); note: nearly all actives have a fitted effect of over 60% in size", "conditions": "P. falciparum in erythrocytes, SYBR Green DNA, 72 h; parasite line B", "how_it_was_run": "as §1"}
{"smiles": "COC(=O)[C@H]1[C@H]2C[C@@H]3c4[nH]c5ccccc5c4CCN3C[C@H]2C[C@@H](OC(=O)c2cc(OC)c(OC)c(OC)c2)[C@@H]1OC", "Potency": "631 nM (active)"}
{"smiles": "Clc1cc(Cl)c(OCC#CI)cc1Cl", "Potency": "11200 nM (active)"}
{"smiles": "CCN(CC)Cc1cc(Nc2ccnc3cc(Cl)ccc23)ccc1O", "Potency": "39.8 nM (active)"}
{"smiles": "CCCCCCCCCCCC[n+]1ccc2ccccc2c1", "Potency": "501 nM (active)"}
{"smiles": "CO[C@H](C(=O)[C@@H](O)[C@@H](C)O)C1Cc2cc3cc(O[C@H]4C[C@@H](O[C@H]5C[C@@H](O)[C@H](O)[C@@H](C)O5)[C@@H](O)[C@@H](C)O4)c(C)c(O)c3c(O)c2C(=O)[C@H]1O[C@H]1C[C@@H](O[C@H]2C[C@@H](O[C@H]3C[C@](C)(O)[C@H](O)[C@@H](C)O3)[C@H](O)[C@@H](C)O2)[C@H](O)[C@@H](C)O1", "note": "(some centres undefined)", "Potency": "251 nM (active)"}
{"smiles": "COC(=O)C1=C(C#N)NC(C)=C(C(=O)OC(C)C)C1c1cccc([N+](=O)[O-])c1", "note": "(centres undefined)", "Potency": "11200 nM (active)"}
{"smiles": "CCCCCCCCCCCCCC[n+]1ccc(C)cc1", "Potency": "5620 nM (active)"}
